# Source: PubChem BioAssay AID1508601 (ICCB-Longwood Screening Facility, Harvard Medical School, 2020)
# Values joined by “and” are separate entries in the source; they are usually repeats but may differ in a detail not shown here. Equal values may be shown once. The whole screen tested about 5,700 compounds, of which about 85 (1%) were called active. This is one part of a sample in which actives are shown more often than they occur. Cut-off read from the data, not from the text of the source: active = p53-positive nuclei above about 36% (passing the limit was not always enough); inactive = the rest.
# Assays:
# [1] = nuclear p53 accumulation, HPV+ cells – imaging, p53-positive nuclei imaging, 24 h, 48 h (AID 1508601); details: 24/48 h
# [2] = target: Cellular tumor antigen p53 (Homo sapiens) (UniProt P04637); test: as above; details: 24/48 h, stronger effect = higher value
# [3] = measured here: cell number at 24 h, Library stock concentration: 500 nM
# [4] = measured here: cell number at 24 h, Library stock concentration: 1.5 uM
# [5] = measured here: cell number at 24 h, Library stock concentration: 4.6 uM
# [6] = measured here: cell number at 24 h, Library stock concentration: 13.7 uM
# [7] = measured here: cell number at 24 h, Library stock concentration: 41 uM
# [8] = measured here: cell number at 24 h, Library stock concentration: 123 uM
# [9] = measured here: cell number at 24 h, Library stock concentration: 370 uM
# [10] = measured here: cell number at 24 h, Library stock concentration: 1.111 mM
# [11] = measured here: cell number at 24 h, Library stock concentration: 3.333 mM
# [12] = measured here: cell number at 24 h, Library stock concentration: 10 mM
# [13] = measured here: cell number at 48 h, Library stock concentration: 500 nM
# [14] = measured here: cell number at 48 h, Library stock concentration: 1.5 uM
# [15] = measured here: cell number at 48 h, Library stock concentration: 4.6 uM
# [16] = measured here: cell number at 48 h, Library stock concentration: 13.7 uM
# [17] = measured here: cell number at 48 h, Library stock concentration: 41 uM
# [18] = measured here: cell number at 48 h, Library stock concentration: 123 uM
# [19] = measured here: cell number at 48 h, Library stock concentration: 370 uM
# [20] = measured here: cell number at 48 h, Library stock concentration: 1.111 mM
# [21] = measured here: cell number at 48 h, Library stock concentration: 3.333 mM
# [22] = measured here: cell number at 48 h, Library stock concentration: 10 mM
# [23] = Library stock concentration: 500 nM
# [24] = Library stock concentration: 1.5 uM
# [25] = Library stock concentration: 4.6 uM
# [26] = Library stock concentration: 13.7 uM
# [27] = Library stock concentration: 41 uM
# [28] = Library stock concentration: 123 uM
# [29] = Library stock concentration: 370 uM
# [30] = Library stock concentration: 1.111 mM
# [31] = Library stock concentration: 3.333 mM
# [32] = Library stock concentration: 10 mM
# [33] = measured here: p53 positive nuclei at 24 h, Library stock concentration: 500 nM
# [34] = measured here: p53 positive nuclei at 24 h, Library stock concentration: 1.5 uM
# [35] = measured here: p53 positive nuclei at 24 h, Library stock concentration: 4.6 uM
# [36] = measured here: p53 positive nuclei at 24 h, Library stock concentration: 13.7 uM
# [37] = measured here: p53 positive nuclei at 24 h, Library stock concentration: 41 uM
# [38] = measured here: p53 positive nuclei at 24 h, Library stock concentration: 123 uM
# [39] = measured here: p53 positive nuclei at 24 h, Library stock concentration: 370 uM
# [40] = measured here: p53 positive nuclei at 24 h, Library stock concentration: 1.111 mM
# [41] = measured here: p53 positive nuclei at 24 h, Library stock concentration: 3.333 mM
# [42] = measured here: p53 positive nuclei at 24 h, Library stock concentration: 10 mM
# [43] = measured here: cell number at 24 h, Library stock concentration: 80 uM
# [44] = measured here: cell number at 24 h, Library stock concentration: 400 uM
# [45] = measured here: cell number at 24 h, Library stock concentration: 2 mM
# [46] = measured here: cell number at 48 h, Library stock concentration: 80 uM
# [47] = measured here: cell number at 48 h, Library stock concentration: 400 uM
# [48] = measured here: cell number at 48 h, Library stock concentration: 2 mM
# [49] = Library stock concentration: 80 uM
# [50] = Library stock concentration: 400 uM
# [51] = Library stock concentration: 2 mM
# [52] = measured here: p53 positive nuclei at 24 h, Library stock concentration: 80 uM
# [53] = measured here: p53 positive nuclei at 24 h, Library stock concentration: 400 uM
# [54] = measured here: p53 positive nuclei at 24 h, Library stock concentration: 2 mM
# Cellular tumor antigen p53 (Homo sapiens), sequence (P04637 whole entry, looked up): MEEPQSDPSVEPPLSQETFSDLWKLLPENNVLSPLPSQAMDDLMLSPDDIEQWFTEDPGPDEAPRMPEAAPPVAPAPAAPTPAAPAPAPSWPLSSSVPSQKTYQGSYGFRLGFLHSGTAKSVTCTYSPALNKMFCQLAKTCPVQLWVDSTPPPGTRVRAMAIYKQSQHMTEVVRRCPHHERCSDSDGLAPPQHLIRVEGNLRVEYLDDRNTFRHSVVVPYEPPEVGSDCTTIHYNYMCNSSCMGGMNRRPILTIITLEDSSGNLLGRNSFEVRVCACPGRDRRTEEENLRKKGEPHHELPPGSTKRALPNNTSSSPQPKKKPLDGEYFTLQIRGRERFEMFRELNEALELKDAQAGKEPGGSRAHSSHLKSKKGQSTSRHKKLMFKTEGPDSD
structure (smiles),measurement,setting,value
CCCCCCCCCCCCCC=CC(O)C(CO)N(C)C (stereo unspecified),"nuclei count, normalised",[1]; [3],120%
same,"nuclei count, normalised",[1]; [4],110%
same,"nuclei count, normalised",[1]; [5],117%
same,"nuclei count, normalised",[1]; [6],108%
same,"nuclei count, normalised",[1]; [7],110%
same,"nuclei count, normalised",[1]; [8],122%
same,"nuclei count, normalised",[1]; [9],122%
same,"nuclei count, normalised",[1]; [10],118%
same,"nuclei count, normalised",[1]; [11],102%
same,"nuclei count, normalised",[1]; [12],35.8%
same,"nuclei count, normalised",[1]; [13],115%
same,"nuclei count, normalised",[1]; [14],109%
same,"nuclei count, normalised",[1]; [15],107%
same,"nuclei count, normalised",[1]; [16],107%
same,"nuclei count, normalised",[1]; [17],110%
same,"nuclei count, normalised",[1]; [18],114%
same,"nuclei count, normalised",[1]; [19],116%
same,"nuclei count, normalised",[1]; [20],112%
same,"nuclei count, normalised",[1]; [21],109%
same,"nuclei count, normalised",[1]; [22],22.2%
same,"p53-positive nuclei, normalised",[2]; [23],-0.17% (inactive)
same,"p53-positive nuclei, normalised",[2]; [24],-0.126% (inactive)
same,"p53-positive nuclei, normalised",[2]; [25],-0.0366% (inactive)
same,"p53-positive nuclei, normalised",[2]; [26],-0.121% (inactive)
same,"p53-positive nuclei, normalised",[2]; [27],-0.00454% (inactive)
same,"p53-positive nuclei, normalised",[2]; [28],-0.0524% (inactive)
same,"p53-positive nuclei, normalised",[2]; [29],0.0673% (inactive)
same,"p53-positive nuclei, normalised",[2]; [30],-0.00344% (inactive)
same,"p53-positive nuclei, normalised",[2]; [31],-0.0281% (inactive)
same,"p53-positive nuclei, normalised",[2]; [32],3.77% (inactive)
same,"p53-positive nuclei, normalised",[2]; [33],-0.148%
same,"p53-positive nuclei, normalised",[2]; [34],-0.148%
same,"p53-positive nuclei, normalised",[2]; [35],-0.148%
same,"p53-positive nuclei, normalised",[2]; [36],-0.019%
same,"p53-positive nuclei, normalised",[2]; [37],-0.0213%
same,"p53-positive nuclei, normalised",[2]; [38],-0.148%
same,"p53-positive nuclei, normalised",[2]; [39],-0.0899%
same,"p53-positive nuclei, normalised",[2]; [40],-0.0918%
same,"p53-positive nuclei, normalised",[2]; [41],-0.0113%
same,"p53-positive nuclei, normalised",[2]; [42],3.53%
c1cc(NCCc2c[nH]c3ccccc23)cc(Nc2ccncc2)c1,"nuclei count, normalised",[1]; [43],103%
same,"nuclei count, normalised",[1]; [44],107%
same,"nuclei count, normalised",[1]; [45],107%
same,"nuclei count, normalised",[1]; [12],91.3%
same,"nuclei count, normalised",[1]; [46],101%
same,"nuclei count, normalised",[1]; [47],107%
same,"nuclei count, normalised",[1]; [48],108%
same,"nuclei count, normalised",[1]; [22],77.6%
same,"p53-positive nuclei, normalised",[2]; [49],-0.0385% (inactive)
same,"p53-positive nuclei, normalised",[2]; [50],-0.0904% (inactive)
same,"p53-positive nuclei, normalised",[2]; [51],-0.152% (inactive)
same,"p53-positive nuclei, normalised",[2]; [32],-0.0614% (inactive)
same,"p53-positive nuclei, normalised",[2]; [52],-0.148%
same,"p53-positive nuclei, normalised",[2]; [53],-0.0802%
same,"p53-positive nuclei, normalised",[2]; [54],0.142%
same,"p53-positive nuclei, normalised",[2]; [42],-0.0614%
COc1ccc(CN2CCN(c3nccc(-c4c(C)nn(C)c4C)n3)CC2=O)cc1,"nuclei count, normalised","[1]; measured here: cell number at 24 h, concentration not given here",101%
same,"nuclei count, normalised","[1]; measured here: cell number at 48 h, concentration not given here",105%
same,"p53-positive nuclei, normalised",[2]; concentration not given here,-0.125% (inactive)
same,"p53-positive nuclei, normalised","[2]; measured here: p53 positive nuclei at 24 h, concentration not given here",-0.147%
CN(C)CCC(CSc1ccccc1)Nc1ccc(S(=O)(=O)NC(=O)c2ccc(N3CCN(Cc4ccccc4-c4ccc(Cl)cc4)CC3)cc2)cc1[N+](=O)[O-] (stereo unspecified),"nuclei count, normalised",[1]; [3],120%
same,"nuclei count, normalised",[1]; [4],122%
same,"nuclei count, normalised",[1]; [5],117%
same,"nuclei count, normalised",[1]; [6],121%
same,"nuclei count, normalised",[1]; [7],117%
same,"nuclei count, normalised",[1]; [43],111% and 86.3%
same,"nuclei count, normalised",[1]; [8],117%
same,"nuclei count, normalised",[1]; [9],117%
same,"nuclei count, normalised",[1]; [44],109% and 85.3%
same,"nuclei count, normalised",[1]; [10],113%
same,"nuclei count, normalised",[1]; [45],113% and 92.5%
same,"nuclei count, normalised","[1]; measured here: cell number at 24 h, Library stock concentration: 3.33 mM",105%
same,"nuclei count, normalised",[1]; [11],127%
same,"nuclei count, normalised",[1]; [12],111% and 80.6% and 116%
same,"nuclei count, normalised",[1]; [13],112%
same,"nuclei count, normalised",[1]; [14],111%
same,"nuclei count, normalised",[1]; [15],112%
same,"nuclei count, normalised",[1]; [16],117%
same,"nuclei count, normalised",[1]; [17],114%
same,"nuclei count, normalised",[1]; [46],99.7% and 87.7%
same,"nuclei count, normalised",[1]; [18],112%
same,"nuclei count, normalised",[1]; [19],113%
same,"nuclei count, normalised",[1]; [47],97.6% and 86%
same,"nuclei count, normalised",[1]; [20],112%
same,"nuclei count, normalised",[1]; [48],98% and 96.4%
same,"nuclei count, normalised","[1]; measured here: cell number at 48 h, Library stock concentration: 3.33 mM",102%
same,"nuclei count, normalised",[1]; [21],126%
same,"nuclei count, normalised",[1]; [22],106% and 92.8% and 127%
same,"p53-positive nuclei, normalised",[2]; [23],-0.0213% (inactive)
same,"p53-positive nuclei, normalised",[2]; [24],0.0237% (inactive)
same,"p53-positive nuclei, normalised",[2]; [25],0.0183% (inactive)
same,"p53-positive nuclei, normalised",[2]; [26],-0.104% (inactive)
same,"p53-positive nuclei, normalised",[2]; [27],-0.0533% (inactive)
same,"p53-positive nuclei, normalised",[2]; [49],0.0591% (inactive) and -0.273% (inactive)
same,"p53-positive nuclei, normalised",[2]; [28],-0.176% (inactive)
same,"p53-positive nuclei, normalised",[2]; [29],-0.136% (inactive)
same,"p53-positive nuclei, normalised",[2]; [50],0.0679% (inactive) and 0.126% (inactive)
same,"p53-positive nuclei, normalised",[2]; [30],-0.092% (inactive)
same,"p53-positive nuclei, normalised",[2]; [51],-0.0104% (inactive) and 0.232% (inactive)
same,"p53-positive nuclei, normalised",[2]; Library stock concentration: 3.33 mM,-0.445% (inactive)
same,"p53-positive nuclei, normalised",[2]; [31],-0.149% (inactive)
same,"p53-positive nuclei, normalised",[2]; [32],-0.104% (inactive) and 0.208% (inactive) and -0.0111% (inactive)
same,"p53-positive nuclei, normalised",[2]; [33],0.154%
same,"p53-positive nuclei, normalised",[2]; [34],-0.0609%
same,"p53-positive nuclei, normalised",[2]; [35],-0.00335%
same,"p53-positive nuclei, normalised",[2]; [36],-0.0575%
same,"p53-positive nuclei, normalised",[2]; [37],0.00542%
same,"p53-positive nuclei, normalised",[2]; [52],-0.0528% and -0.0593%
same,"p53-positive nuclei, normalised",[2]; [38],-0.105%
same,"p53-positive nuclei, normalised",[2]; [39],-0.113%
same,"p53-positive nuclei, normalised",[2]; [53],-0.0967% and 0.0394%
same,"p53-positive nuclei, normalised",[2]; [40],-0.104%
same,"p53-positive nuclei, normalised",[2]; [54],-0.0967% and 0.437%
same,"p53-positive nuclei, normalised","[2]; measured here: p53 positive nuclei at 24 h, Library stock concentration: 3.33 mM",0.0238%
same,"p53-positive nuclei, normalised",[2]; [41],-0.165%
same,"p53-positive nuclei, normalised",[2]; [42],-0.00444% and -0.0479% and 0.0019%
